HUVEC tox IL1B = toxic to HUVEC cells under IL-1B stimulation | HUVEC cell count loss, Hoechst imaging, IL-1B stimulated | cell count reduction, % at 2 µM | actives 0.41% (n = 94,000) | AID 845;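 active = cell count reduction more than 3 SD above the screen-wide mean, cut at about 70% in these data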;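 note: normalized per plate to untreated control cells as the no-loss baseline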
VCAM1 TNFa inh = reduces TNF alpha induced VCAM1 expression in HUVEC; HUVEC TNFa-induced VCAM-1 immunofluorescence, high-content imaging; inhibition, % at 2 µM; actives 0.48% (n = 95,000); AID 802;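 active = inhibition above the batch mean plus 3 SD, with images confirmed as a hit by eye, cut at about 37% in these data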;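 note: 0% = TNF-stimulated DMSO wells and 100% = unstimulated control wells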
NFkB transloc pot = enhances IL-1B driven NFkB nuclear translocation | HUVEC IL-1B NFkB p65 nuclear translocation imaging | activation, % at 2 µM | actives 0.3% (n = 94,000);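 active = activation above 40%, about the mean plus 3 SD, also judged a hit on visual image review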;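 note: percent activation is computed from the nuclear over cytoplasmic p65 intensity ratio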
HUVEC tox TNFa = toxic to HUVEC cells under TNF alpha stimulation | HUVEC TNFalpha-stimulated, Hoechst cell count, imaging | cell count reduction, % at 2 µM | actives 0.17% (n = 93,000);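 active = cell count reduction exceeding the screen mean by over 5 SD, scaled to untreated wells per plate, cut at about 78% in these data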;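 note: cells counted after 24 h of TNF alpha exposure following the 1 h pretreatment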
IL1B NFkB inh = blocks IL-1B driven NFkB nuclear translocation in HUVEC cells | HUVEC IL-1B NFkB p65 nuclear translocation imaging | inhibition, % at 2 µM | actives 0.43% (n = 94,000);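 active = inhibition above about 30% together with a positive call from visual inspection of the well image, limit read from the data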;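 note: nuclear over cytoplasmic p65 intensity ratio measured by imaging; 0% = IL-1B stimulated DMSO wells and 100% = unstimulated DMSO wells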
Active calls of the source: *; / = not tested or not shown. This is a sample that favours compounds with a hit; in the whole collection about 1.5% have one here.

SMILES | HUVEC tox IL1B | VCAM1 TNFa inh | NFkB transloc pot | HUVEC tox TNFa | IL1B NFkB inh
COc1cccc(CNC(=O)C(CCSC)NS(=O)(=O)c2ccc3c(c2)oc(=O)n3C)c1 (configuration not stated) | 4 | 2 | 8 | -13 | -8
CCc1c(C)nc(/N=C(/NC(=O)c2ccccc2)Nc2ccccc2OC)[nH]c1=O | -1 | 1 | -55 | -18 | 55*
COC(=O)C1=C(C)N(C)C(=O)NC1c1ccccc1 (configuration not stated) | -4 | 0 | 47* | -26 | -47
Cc1ccc(C(=O)c2cc([N+](=O)[O-])ccc2N2CCN(C)CC2)cc1 | -9 | 6 | -1 | -17 | 1
Oc1cccc(-c2nc3ccc4ccccc4c3c3c2CCC3)c1 | -11 | -38 | 19 | -14 | -19
O=C(CSc1cn(CCNC(=O)c2ccc3ccccc3c2)c2ccccc12)NCc1ccco1 | -18 | 16 | -3 | -16 | 2
Cc1ccc(S(=O)(=O)N2CCCC(C(=O)NCC3COCCO3)C2)cc1 (configuration not stated) | 6 | 2 | -7 | -2 | 8
CCCNC(=O)N1CCN(c2ncccn2)CC1 | 6 | 1 | 56* | -8 | -56
COc1ccccc1C1C(C(C)=O)=C(C)N=c2s/c(=C\c3cc(OC)c(OC)c(OC)c3)c(=O)n21 (configuration not stated) | 84* | -16 | -98 | -23 | 98*
CC(C)=CC(=O)Nc1ccc(Br)cc1 | -54 | -8 | 7 | 14 | -7
Cc1ccc(NC(=S)NCC2CCCO2)cc1C (configuration not stated) | 91* | -9 | -11 | -7 | 11
CC(/C=N/NC(=O)c1cccnc1)=C\c1ccco1 | -7 | 1 | -1 | -12 | 1
O=C(COC(=O)c1ccccc1F)c1ccc(-n2nncc2-c2ccco2)cc1 | -18 | 10 | 42* | -3 | -42
Fc1cc2ncn(Cc3ccccc3)c2cc1F | -16 | -2 | 9 | -19 | -9
O=C(Cn1cc(C(=O)C2CC2)c2ccccc21)NCc1ccccc1 | -31 | 4 | 19 | -9 | -19
COc1ccc(C(=O)OCC2CC(c3ccccc3)N(C)O2)cc1 (configuration not stated) | -24 | 10 | -47 | 7 | 47*
CCCCCC(=O)N/N=C/c1ccc([N+](=O)[O-])o1 | 93* | / | 25 | / | -25
CSc1ccc(-c2nnn(Cc3ccc(Br)cc3)n2)cc1 | 13 | 12 | 58* | -14 | -58
COc1cccc(C2(O)CCN(C(=O)Cc3cccnc3)CC2)c1 | -18 | -10 | 8 | -7 | -8
COc1cc(C(=O)Nc2cccc3cccnc23)cc(OC)c1OC | -18 | -12 | -39 | 32 | 39*
CC(=O)N(CC(=O)O)c1ccccc1C(=O)O | 8 | 17 | 13 | -32 | -13
O=C(O)CCN1C(=O)C2CCCCC2C1=O (configuration not stated) | 9 | -8 | 7 | -3 | -8
O=C1c2cccc3c([N+](=O)[O-])ccc(c23)C(=O)N1c1ccc(Cl)cn1 | 83* | 69* | -30 | 30 | 30*
Brc1ccc(Oc2ncc(CN3CCOCC3)s2)cc1 | -2 | 3 | 1 | -4 | -1
CC(=O)Nc1ccc(S(=O)(=O)n2cnc(C)c2)cc1 | -4 | 91* | -11 | 98* | 11
SMILES | HUVEC tox IL1B | VCAM1 TNFa inh | NFkB transloc pot | HUVEC tox TNFa | IL1B NFkB inh
N#CCc1nc2c3c4c(sc3ncn2n1)CCCC4 | -20 | 60* | 2 | 27 | -2
Cc1nn(-c2ncc(C(F)(F)F)cc2Cl)c(=O)n1-c1cccc(Cl)c1 | -2 | -16 | -8 | 10 | 8
N=c1c2c(-c3ccccc3)c(-c3ccccc3)n(Cc3ccccc3)c2ncn1CCCn1ccnc1 | 2 | 73* | -2 | 14 | 2
Cc1occc1-c1nnc(SCC(=O)Nc2ccccc2)n1CCc1ccccc1 | -13 | -11 | -3 | -4 | 3
CC(C)Nc1nc(NC(C)C)nc(N(C)n2cnnc2)n1 | -11 | -25 | 9 | 3 | -8
CC(C)CCN(C(=O)CNC(=O)c1ccco1)C(C(=O)NC1CCCCC1)c1ccco1 (configuration not stated) | -14 | 12 | 23 | -22 | -23
Cc1ccsc1C(C(=O)NC1CCCCC1)N(C(=O)c1csnn1)C1CC1 (configuration not stated) | 0 | 3 | 17 | 7 | -17
Cn1nc(C(=O)OCC(=O)N2CCc3ccccc32)c2ccccc2c1=O | 13 | 77* | -2 | 88* | 2
COc1cc(S(=O)(=O)n2nnc3ccccc32)c(OC)cc1Cl | 87* | -4 | 18 | / | -18
CCn1c2ccccc2c2cc(/C(C)=N/O)ccc21 | 6 | 16 | 2 | -5 | -2
O=C(COC(=O)c1ccc(S(=O)(=O)Nc2ccccc2)cc1)NCCN1C(=O)CSC1=O | 37 | 3 | 2 | 4 | -2
COc1ccccc1/C=c1\sc2nc(-c3ccccc3OC)nn2c1=O | 14 | 30 | 52* | 17 | -52
CN1CCN(c2ccc([N+](=O)[O-])cc2/C=N/NC(=O)c2ccc(F)cc2)CC1 | 12 | -10 | -30 | 4 | 30*
CCc1n[nH]c(=S)n1/N=C/c1ccc2c(c1)OCO2 | -16 | 8 | 2 | -19 | -2
Cc1cc(C)n(-c2nc3ccccc3nc2N2CCCC2)n1 | 80* | 4 | 6 | 0 | -6
COc1cc2[nH]cc(C(=O)NCCc3ccccc3)c(=O)c2cc1OC | -6 | 92* | 5 | -3 | -5
CCc1cccc(C)c1NC(=O)C1=C(C(=O)O)CCCC1 | -22 | 11 | -5 | -33 | 5
O=C(CN1C(=O)c2ccccc2C1=O)Nc1ccccc1C(=O)NC1CCCCC1 | 12 | 28 | -7 | -17 | -2
CCCCCCCCCCn1c2c(c(=N)c3c1CCC3)CCC2 | -5 | 87* | -11 | 14 | 11
CCC(C)(C)NC(=O)C(c1ccncc1)N(Cc1ccc(C)cc1)C(=O)c1csnn1 (configuration not stated) | 90* | 13 | 12 | -12 | -12
O=C1c2cccc3c([N+](=O)[O-])ccc(c23)C(=O)N1c1ccccn1 | / | 33 | / | 43 | /
CCn1c(SCC(=O)NC(C)c2ccccc2)nc2ccccc21 (configuration not stated) | -17 | 63* | -2 | 28 | 2
O=C(NCCc1nc2ccccc2[nH]1)c1ccc(F)cc1 | 92* | -8 | 13 | -5 | -13
CCCN(S(=O)(=O)c1ccc(OCC)cc1)S(=O)(=O)c1cccs1 | 2 | / | -2 | / | 2
Cc1csc(NC(=O)CSc2ncnc3c2cnn3-c2ccccc2Cl)n1 | -7 | -18 | 5 | -29 | -5
